HTR5A inv ag = HTR5A inverse agonism, opioid heterodimer counter-screen; P47898; HTR5A cell line, luminescence; inhibition, % at 9.3 µM; 0.083% of 340,000 active; AID 504634; in the data active = inhibition mostly above about 23%, no sharp cut-off; inactive = mostly below about 18%
Target sequence (P47898 whole entry, looked up): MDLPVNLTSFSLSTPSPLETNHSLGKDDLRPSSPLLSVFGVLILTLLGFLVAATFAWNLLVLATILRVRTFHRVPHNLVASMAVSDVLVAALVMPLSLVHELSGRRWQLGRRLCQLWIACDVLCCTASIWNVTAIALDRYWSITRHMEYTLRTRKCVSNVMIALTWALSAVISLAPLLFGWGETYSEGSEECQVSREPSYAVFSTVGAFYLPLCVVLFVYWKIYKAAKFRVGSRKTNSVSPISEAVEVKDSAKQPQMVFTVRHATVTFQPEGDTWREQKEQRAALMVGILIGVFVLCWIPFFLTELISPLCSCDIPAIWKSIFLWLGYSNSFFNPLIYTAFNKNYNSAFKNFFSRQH
MOR-DOR ag = agonists of human mu-delta opioid receptor heterodimerization | cells, OPRM1-OPRD1 heterodimerization, luminescence | AID 504326 | P35372+P41143 | activation, % at 9.3 µM | 0.3% of 340,000 active; in the data active = activation above about 18%
HGIII-sPLA2 inh = Blocks human group III sPLA2 activity; AID 743126; QFRET BODIPY PC-A2 liposome hydrolysis, fluorescence; 0.56% of 370,000 active; Q9NZ20; inhibition, % at 12.2 µM;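 active = inhibition above mean plus 3 SD of compounds lying within the high and low control bounds, cut at about 19% in these data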
MOR-DOR inv ag = inverse agonists of human mu-delta opioid receptor heterodimerization; inhibition, % at 9.3 µM; 0.21% of 340,000 active; AID 504357; cell-based MOR-DOR heterodimer luminescence, inverse agonism; in the data active = inhibition above about 22%, passing the limit was not always enough
HTR2A ag = agonists of mouse serotonin 5-HT2A receptor (HTR2A); AID 624169; CHO-K1 mHTR2A beta-arrestin complementation, luminescence; percent of 30 µM serotonin response; activation, % at 7.6 µM; 0.66% of 360,000 active;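 active = activation above a run cutoff, the mean activation of all tested compounds plus 3 SD, cut at about 14% in these data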
HTR5A ag ctr = activates human HTR5A in OPRM1-OPRD1 agonist counter-screen. 0.61% of 340,000 active. HTR5A agonist assay, luminescence, cell-based. AID 504692. P47898. activation, % at 9.3 µM; in the data active = activation mostly above about 9.5%, no sharp cut-off; inactive = mostly below about 7.6%
OPRM1 ag = counter-screen for mouse HTR2A agonists: human mu opioid receptor agonists; shares compounds with HTR2A ag; U2OS OPRM1 beta-arrestin PathHunter, luminescence; DMSO 0%, DAMGO 9.3 µM 100%; activation, % at 9.3 µM; 5.3% of 2,300 active; AID 624380;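 active = mean activation above the mean of DMSO-only wells plus 3 SD, cut at about 0.5% in these data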
HTR2A ag conf = confirmation of mouse HTR2A serotonin receptor agonists; shares compounds with HTR2A ag; CHO-K1 PathHunter beta-arrestin recruitment, luminescence; DMSO 0%, 30 µM serotonin 100%; activation, % at 7.6 µM; 19% of 2,300 active;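 active = mean activation across triplicates above the hit threshold derived in the original primary screen, cut at about 15% in these data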
Hits are given with their value; - = inactive; . = not tested or not shown. Rows were chosen to be rich in hits. Some 2.2% of all compounds tested hit in one or more screens of this group.

SMILES	HTR5A inv ag	MOR-DOR ag	HGIII-sPLA2 inh	MOR-DOR inv ag	HTR2A ag	HTR5A ag ctr	OPRM1 ag	HTR2A ag conf
COC(=O)[C@@]1(C)[C@H]2C(=O)N(C)C(=O)[C@H]2[C@H]2CN=C(SCc3ccccc3)N21	-	-	-	-	17	-	-	-
O=S1(=O)N[C@@H](Cc2ccccc2)COc2cccc(N3CCCC3)c21	.	.	-	.	.	.	.	.
C(=N\Nc1nc(N2CCCC2)nc(N2CCCC2)n1)/c1cccnc1	-	-	-	-	15	-	-	-
COc1ccc(NC(=O)C2CCN(c3nc(-c4ccc(OC)cc4)no3)CC2)cc1	-	-	-	-	17	-	-	-
Cc1nnc(SCC(=O)Nc2cc(Cl)ccc2Cl)n1CC1CCCO1 (stereo not given)	-	-	-	-	17	-	-	-
Cc1noc(C)c1C(=O)N1CCC(n2nnc3ncccc32)CC1	.	.	-	.	.	.	.	.
CCCC(=O)N1CCC(NS(=O)(=O)c2ccc3c(c2)CCN3C(C)=O)CC1	.	.	-	.	.	.	.	.
O=C(Nc1ccc(C(=O)O)cc1)/C(=C/c1ccc2c(c1)OCO2)NC(=O)c1cccc(Br)c1	-	-	-	-	19	-	-	-
O=[N+]([O-])c1ccccc1CN1CCN(c2ncccn2)CC1	-	-	-	-	-	-	.	.
Cc1onc(-c2ccc(Cl)cc2)c1-c1ccn(S(=O)(=O)c2cccc(Cl)c2)n1	.	.	-	.	.	.	.	.
COc1ccc(CC(=O)N(Cc2ccccc2)c2ccccc2C(=O)Nc2cc(OC)ccc2OC)cc1	.	.	-	.	.	.	.	.
CCOc1ccc(CNC(=O)CS(=O)(=O)Cc2nc(-c3ccc(OC)cc3)oc2C)cc1	-	-	-	-	20	-	-	-
Cc1nnc(NC(=O)c2nc(S(=O)(=O)Cc3ccccc3)ncc2Cl)s1	-	-	-	-	15	10	-	-
CC(=O)NCc1nc2ccccc2n1C(C)C	-	-	-	-	18	-	-	-
Cn1nnnc1SCC(=O)N1c2ccccc2Sc2ccccc21	-	-	-	-	39	-	-	-
O=C(CCCc1ccccc1)N1CCN(C2CCCCC2)CC1	-	-	-	-	25	-	0.8	-
NNC(=O)c1cc(-c2cccs2)nc2ccccc12	-	-	-	-	-	-	.	.
Cc1cc([N+](=O)[O-])ccc1NC(=O)c1cncc(Br)c1	-	-	-	-	16	-	-	-
Cc1ccc(-c2nc3c(c(SCC(=O)N4CCOCC4)n2)COC(C)(C)C3)cc1	-	-	-	-	20	-	-	-
O=C(O[C@H]1CC[C@@]23CCCN2C(=O)CCC[C@H]3C1)N1CCCC1	.	.	-	.	.	.	.	.
CC(C)C(NC(=O)/C=C/c1cccc([N+](=O)[O-])c1)C(C)C	-	-	-	-	-	-	.	.
Cc1ccc(N(C)S(=O)(=O)c2cccc(C(=O)Oc3ccc4c(C)cc(=O)oc4c3)c2)cc1	-	-	-	-	19.1	-	-	-
COc1ccc(-c2noc(C3CCCN(C(=O)N[C@@H]4C[C@H]4c4ccccc4)C3)n2)cc1 (stereo not given in full)	.	.	-	.	.	.	.	.
COc1ccc(C(=O)N(C)[C@H]2C[C@H]3c4[nH]c5c(-c6ccccc6)cccc5c4CCN3C(=O)[C@H]2[C@H](C)O)cc1	.	.	-	.	.	.	.	.
COc1ccccc1OCC(=O)Nc1ccc2c(c1)OCO2	-	-	-	-	-	-	.	.
COc1ccccc1C(=O)COC(=O)c1cc(S(=O)(=O)N2CCCCC2)ccc1N1CCOCC1	-	-	-	-	17.5	-	-	-
CCc1ccccc1NC(=O)c1cc(S(=O)(=O)N2CCc3ccccc32)cn1C	-	-	-	-	28	-	0.7	-
O=C(CN1CCN(c2ccccn2)CC1)N1CC(O)CO1 (stereo not given)	-	-	-	-	-	-	.	.

Screening results (PubChem BioAssay)
